Experimental data reported in the supplement of paper PMC11732987, “Enantioselective OTUD7B fragment discovery through chemoproteomics screening and high-throughput optimisation” (Communications Chemistry, 2025).

Experiments:
Test in all cases: log2 ratio of Biotin-Ahx-Ub-VS probe labelling (fragment/DMSO); higher = less target engagement (more negative = stronger competition), active = hit call of the paper (q ≤ 0.05, log2 ratio ≤ -1)
Conditions in all cases: compound concentration: 200 uM; treatment time: 3 h
OTUD6B = target: T1, OTUD6B (UniProt Q8N6M0)
T1 sequence (whole entry): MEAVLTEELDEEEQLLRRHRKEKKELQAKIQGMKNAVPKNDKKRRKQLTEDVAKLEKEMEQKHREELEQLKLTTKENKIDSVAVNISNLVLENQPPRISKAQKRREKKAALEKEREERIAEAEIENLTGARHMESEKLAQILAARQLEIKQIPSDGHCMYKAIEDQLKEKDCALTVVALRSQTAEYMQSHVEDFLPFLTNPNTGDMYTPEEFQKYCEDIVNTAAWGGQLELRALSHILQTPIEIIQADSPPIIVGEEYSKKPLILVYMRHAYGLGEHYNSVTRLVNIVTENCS
Summary of the method: (§1)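 Lysate from HEK293T cells, 495 µg per sample in Tris/CHAPS/IGEPAL buffer with protease inhibitors, was treated for 3 h in triplicate with fragment at 200 µM or vehicle. Biotin-Ahx-Ub-VS was next added at 0.5 µM final for 1 h. The labelled DUBs were enriched with NeutrAvidin, digested with LysC and trypsin, and run by diaPASEF LC-MS/MS, with values given as average log2 fragment/vehicle ratios by unpaired t-test on global-median-normalised Spectronaut quantities of proteins with ≥2 unique peptides.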

OTUD7B = target: T2, OTUD7B (UniProt Q6GQQ9)
T2 sequence (whole entry): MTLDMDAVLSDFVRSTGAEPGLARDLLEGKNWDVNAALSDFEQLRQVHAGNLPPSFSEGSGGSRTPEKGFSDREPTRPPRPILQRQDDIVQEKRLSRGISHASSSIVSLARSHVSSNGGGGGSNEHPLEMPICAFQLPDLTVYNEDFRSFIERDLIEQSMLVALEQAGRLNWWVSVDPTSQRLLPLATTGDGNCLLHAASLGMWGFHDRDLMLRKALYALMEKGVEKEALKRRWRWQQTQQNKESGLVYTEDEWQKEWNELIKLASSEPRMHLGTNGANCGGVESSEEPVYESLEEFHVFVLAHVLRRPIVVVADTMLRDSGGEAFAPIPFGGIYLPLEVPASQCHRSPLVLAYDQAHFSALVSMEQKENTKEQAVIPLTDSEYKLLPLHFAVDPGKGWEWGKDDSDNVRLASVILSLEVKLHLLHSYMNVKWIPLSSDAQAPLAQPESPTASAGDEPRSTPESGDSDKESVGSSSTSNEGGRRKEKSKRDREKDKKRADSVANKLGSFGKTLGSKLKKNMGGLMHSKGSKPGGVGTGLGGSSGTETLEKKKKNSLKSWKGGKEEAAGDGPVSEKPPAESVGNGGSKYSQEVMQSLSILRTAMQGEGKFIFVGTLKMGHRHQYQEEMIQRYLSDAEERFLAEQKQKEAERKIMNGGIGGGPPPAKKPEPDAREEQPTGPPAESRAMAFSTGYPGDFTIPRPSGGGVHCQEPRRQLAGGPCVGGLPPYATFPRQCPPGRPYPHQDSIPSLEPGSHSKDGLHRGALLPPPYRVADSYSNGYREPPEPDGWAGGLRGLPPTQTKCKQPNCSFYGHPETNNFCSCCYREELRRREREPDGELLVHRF
Summary of the method: as §1

PRPF8 = PRPF8 (UniProt Q6P2Q9)
Summary of the method: as §1

PSMD7 = target: T3, PSMD7 (UniProt P51665)
T3 sequence (whole entry): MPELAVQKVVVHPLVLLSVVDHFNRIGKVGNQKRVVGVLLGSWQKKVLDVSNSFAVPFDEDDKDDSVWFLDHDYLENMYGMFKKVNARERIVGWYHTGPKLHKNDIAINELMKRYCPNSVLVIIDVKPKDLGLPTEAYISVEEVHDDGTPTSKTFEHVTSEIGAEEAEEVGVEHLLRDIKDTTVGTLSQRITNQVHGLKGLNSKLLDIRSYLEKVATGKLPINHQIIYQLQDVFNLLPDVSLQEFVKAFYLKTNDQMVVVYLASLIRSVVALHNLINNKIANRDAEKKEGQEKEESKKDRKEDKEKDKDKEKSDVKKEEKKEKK
Summary of the method: as §1

UCHL1 = UCHL1 (UniProt P09936)
UCHL1, sequence (P09936 whole entry, looked up): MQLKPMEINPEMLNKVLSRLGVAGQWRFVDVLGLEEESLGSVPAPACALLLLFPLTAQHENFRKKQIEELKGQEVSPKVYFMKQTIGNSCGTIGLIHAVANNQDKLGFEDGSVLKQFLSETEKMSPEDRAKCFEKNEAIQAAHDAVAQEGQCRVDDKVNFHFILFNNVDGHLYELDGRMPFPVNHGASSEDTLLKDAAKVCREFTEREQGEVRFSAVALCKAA
Summary of the method: as §1

UCHL3 = target: T4, UCHL3 (UniProt P15374)
T4 sequence (whole entry): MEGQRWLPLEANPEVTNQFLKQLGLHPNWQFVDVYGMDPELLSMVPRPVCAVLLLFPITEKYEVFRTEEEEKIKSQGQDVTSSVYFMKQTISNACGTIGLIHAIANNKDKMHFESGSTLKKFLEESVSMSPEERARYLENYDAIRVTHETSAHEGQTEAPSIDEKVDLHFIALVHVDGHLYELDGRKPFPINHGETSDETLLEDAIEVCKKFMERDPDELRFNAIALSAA
Summary of the method: as §1

UCHL5 = target: T5, UCHL5 (UniProt Q9Y5K5)
T5 sequence (whole entry): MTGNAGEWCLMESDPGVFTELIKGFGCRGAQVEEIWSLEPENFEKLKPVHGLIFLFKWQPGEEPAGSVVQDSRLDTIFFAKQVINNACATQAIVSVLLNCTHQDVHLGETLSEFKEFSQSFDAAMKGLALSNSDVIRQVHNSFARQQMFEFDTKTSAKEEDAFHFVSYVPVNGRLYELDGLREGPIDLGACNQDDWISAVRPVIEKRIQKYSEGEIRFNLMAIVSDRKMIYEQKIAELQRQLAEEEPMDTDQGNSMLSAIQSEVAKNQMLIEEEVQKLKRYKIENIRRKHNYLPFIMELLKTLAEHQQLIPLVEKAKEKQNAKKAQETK
Summary of the method: as §1

USP10 = USP10 (UniProt Q14694)
USP10, sequence (Q14694 whole entry): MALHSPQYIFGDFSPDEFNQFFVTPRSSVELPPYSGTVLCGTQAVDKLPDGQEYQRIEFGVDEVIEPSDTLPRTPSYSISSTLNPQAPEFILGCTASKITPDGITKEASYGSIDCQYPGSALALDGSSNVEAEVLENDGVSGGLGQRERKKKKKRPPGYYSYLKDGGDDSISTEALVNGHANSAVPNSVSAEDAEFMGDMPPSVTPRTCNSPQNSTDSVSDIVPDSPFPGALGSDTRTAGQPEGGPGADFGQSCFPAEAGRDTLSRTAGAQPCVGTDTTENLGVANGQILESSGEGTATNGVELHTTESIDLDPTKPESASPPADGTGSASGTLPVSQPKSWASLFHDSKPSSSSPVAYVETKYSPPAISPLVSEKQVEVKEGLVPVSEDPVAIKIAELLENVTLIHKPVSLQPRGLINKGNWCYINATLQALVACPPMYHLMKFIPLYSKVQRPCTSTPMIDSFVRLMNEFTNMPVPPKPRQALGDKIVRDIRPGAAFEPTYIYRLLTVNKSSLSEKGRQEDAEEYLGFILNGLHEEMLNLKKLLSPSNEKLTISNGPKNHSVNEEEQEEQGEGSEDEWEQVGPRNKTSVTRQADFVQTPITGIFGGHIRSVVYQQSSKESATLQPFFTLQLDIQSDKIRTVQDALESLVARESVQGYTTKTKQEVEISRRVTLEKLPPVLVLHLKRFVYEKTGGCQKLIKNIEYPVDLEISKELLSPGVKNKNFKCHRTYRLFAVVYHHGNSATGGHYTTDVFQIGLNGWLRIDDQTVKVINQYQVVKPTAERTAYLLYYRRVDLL
Summary of the method: as §1

USP15 = target: T6, USP15 (UniProt Q9Y4E8)
T6 sequence (whole entry): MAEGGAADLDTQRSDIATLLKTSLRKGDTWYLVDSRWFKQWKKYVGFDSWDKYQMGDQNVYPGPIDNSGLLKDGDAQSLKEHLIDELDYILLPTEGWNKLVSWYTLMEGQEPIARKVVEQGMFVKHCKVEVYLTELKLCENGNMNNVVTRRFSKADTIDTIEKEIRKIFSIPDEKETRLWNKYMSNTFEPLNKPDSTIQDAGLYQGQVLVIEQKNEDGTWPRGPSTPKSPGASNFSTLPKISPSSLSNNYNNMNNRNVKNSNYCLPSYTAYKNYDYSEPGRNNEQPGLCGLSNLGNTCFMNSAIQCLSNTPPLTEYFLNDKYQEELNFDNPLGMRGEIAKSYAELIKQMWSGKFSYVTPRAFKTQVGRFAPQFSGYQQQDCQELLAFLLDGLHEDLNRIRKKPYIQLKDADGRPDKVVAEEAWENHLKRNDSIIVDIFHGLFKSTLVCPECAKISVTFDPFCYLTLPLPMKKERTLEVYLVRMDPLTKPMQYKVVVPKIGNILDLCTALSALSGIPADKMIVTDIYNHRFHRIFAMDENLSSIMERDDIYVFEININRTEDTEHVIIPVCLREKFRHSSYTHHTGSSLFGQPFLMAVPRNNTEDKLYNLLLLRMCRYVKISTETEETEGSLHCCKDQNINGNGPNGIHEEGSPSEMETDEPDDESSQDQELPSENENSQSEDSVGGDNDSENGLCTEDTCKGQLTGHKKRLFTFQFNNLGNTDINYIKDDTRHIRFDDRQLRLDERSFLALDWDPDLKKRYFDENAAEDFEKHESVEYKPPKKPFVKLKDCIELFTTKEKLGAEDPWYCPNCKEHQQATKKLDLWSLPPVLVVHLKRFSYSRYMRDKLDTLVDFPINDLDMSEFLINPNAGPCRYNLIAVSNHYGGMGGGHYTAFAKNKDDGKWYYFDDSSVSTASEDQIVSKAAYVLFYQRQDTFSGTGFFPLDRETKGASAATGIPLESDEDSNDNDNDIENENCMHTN
Summary of the method: as §1

USP16 = USP16 (UniProt Q9Y5T5)
USP16, sequence (Q9Y5T5 whole entry, looked up): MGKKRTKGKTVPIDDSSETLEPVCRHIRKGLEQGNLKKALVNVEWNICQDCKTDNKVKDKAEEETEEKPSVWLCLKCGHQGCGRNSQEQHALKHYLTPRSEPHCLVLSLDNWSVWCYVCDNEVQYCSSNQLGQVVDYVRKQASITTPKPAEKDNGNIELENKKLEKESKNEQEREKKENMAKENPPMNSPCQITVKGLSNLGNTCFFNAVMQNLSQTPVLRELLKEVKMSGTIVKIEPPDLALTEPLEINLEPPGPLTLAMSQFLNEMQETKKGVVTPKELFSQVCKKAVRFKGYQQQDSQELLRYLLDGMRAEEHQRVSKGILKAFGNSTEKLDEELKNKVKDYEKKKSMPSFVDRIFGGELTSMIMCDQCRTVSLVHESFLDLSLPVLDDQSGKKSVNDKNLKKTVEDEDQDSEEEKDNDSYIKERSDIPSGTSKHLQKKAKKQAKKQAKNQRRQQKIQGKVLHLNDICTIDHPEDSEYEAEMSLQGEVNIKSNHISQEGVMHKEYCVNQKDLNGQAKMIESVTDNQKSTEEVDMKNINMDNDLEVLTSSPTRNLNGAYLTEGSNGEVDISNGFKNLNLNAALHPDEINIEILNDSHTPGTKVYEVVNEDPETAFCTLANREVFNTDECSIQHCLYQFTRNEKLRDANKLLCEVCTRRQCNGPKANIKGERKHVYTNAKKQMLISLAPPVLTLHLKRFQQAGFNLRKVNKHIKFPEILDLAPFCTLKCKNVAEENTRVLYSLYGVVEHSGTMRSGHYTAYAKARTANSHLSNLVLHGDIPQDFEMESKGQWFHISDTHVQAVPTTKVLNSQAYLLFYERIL
Summary of the method: as §1

Measured: log2 ratio of Biotin-Ahx-Ub-VS probe labelling

COc1ccc(CN(C)C(=O)CCl)cc1
active: UCHL1 -1.22
inactive: OTUD6B -0.199 | OTUD7B -0.373 | PRPF8 0.0533 | PSMD7 -0.411 | UCHL3 0.249 | UCHL5 -0.235 | USP10 -0.213 | USP15 -0.112 | USP16 0.163
